# p53null 39C tox – selectivity test: cytotoxicity in p53 null cells, nonpermissive temperature; H1299 p53-null (neo) cells, 39C, ATPlite viability, 24 h; AID 904; hit rate 0.97% among 55,000; Potency, µM (series often up to 46.1 µM), without a hit: top-dose activity, negative = cell killing, usual class: cytotoxic;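 further: 0% = DMSO only and -100% = full killing by 100 µM tamoxifen; nearly all actives have a fitted effect of over 50% in size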
#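 Following overnight plating at 37C (600 cells/well), H1299-neo or H1299-p53A138V cells are dosed up to 46 uM. Incubation lasts 24 hr at 39C before ATP detection.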
# pS6 MEF inh – reduces mTORC1 signaling in Tsc2 and p53 null MEF cells; Tsc2-/- p53-/- MEF, phospho-rpS6 immunofluorescence/PI, 24 h; Potency, µM (doses to about 38.3 µM), inactives show at the highest dose activity change, negative = inhibition, hits mostly inhibitors; hit rate 0.78% among 44,000; AID 493208;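 further: plate controls were DMSO for no effect and rapamycin for full effect; nearly all actives have a fitted effect of over 50% in size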
#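 Cell-based qHTS: Tsc2-/- p53-/- MEF, 24 h cpd, 37 °C; fix/perm, anti-phospho-S6 Alexa-488 + PI; Acumen 488 nm scan; pS6/PI ratio, % positive cells; rapamycin 7.5 nM = inhibition ref; PI count = viability.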
# SKOV3 invasion – inhibitors of ovarian cancer cell adhesion and invasion in omental model. SKOV3ip1-GFP adhesion/invasion on 3D omental model, fluorescence. Potency, µM (highest dose often 45.8 µM), for the others: at the top dose activity change, negative = inhibition, usual class: inhibitors. hit rate 0.1% among 46,000. AID 1963576;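 further: plate controls were DMSO wells for no effect and tomatine positive control wells for full effect; nearly all actives have a fitted effect of over 65% in size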
#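 A 3D layer of primary human omental fibroblasts, mesothelial cells, fibronectin and collagen I, grown 48 hr, received SKOV3ip1-GFP cells in serum-free medium plus compounds at 0.36-46 umol/L. After 2 hr RT and 16 hr 37 C, fixed adherent GFP cells were counted; normalized to DMSO and tomatine.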
# p53null 32C kill – selectivity test: cytotoxicity in p53 null cells, permissive temperature. hit rate 0.62% among 55,000. Potency, µM (highest dose often 46.1 µM), inactives show at the highest dose activity change, negative = cytotoxicity, hits mostly cytotoxic. H1299-neo p53 null cells, ATP luminescence, 24 h, 32C. AID 903;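 further: 0% = DMSO only and -100% = full killing by 100 µM tamoxifen; nearly all actives have a fitted effect of over 55% in size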
#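 AC50 values derive from Hill modelling of qHTS concentration-response data (up to 46 uM) in H1299-neo cells. Cells were treated 24 h at 32C following overnight attachment at 37C; viability was read as cellular ATP.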
# PMP22 txn prim – modulates PMP22 transcription in S16 Schwann cells. S16 Pmp22-F2sN Schwann cells, FLuc/NLuc coincidence luminescence, 24 h. Potency, µM (doses to about 57.5 µM), without a hit: at the highest dose activity change, negative = inhibition, hits mostly inhibitors. hit rate 2% among 43,000. AID 1508649; active means clear falling dose curves in both reporters; inconclusive means both reporters move, but less clearly or upward; inactive means either reporter flat; the % is the NLuc reporter signal
#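 Transcriptional readout in edited S16(c9) cells: two luciferases reported from the Pmp22 locus, measured in turn after 24 h compound incubation.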
# S16 viability – S16 Schwann cell cytotoxicity | S16 Pmp22-F2sN Schwann cells (luciferase reporters placed in the Pmp22 gene) viability, CellTiter-Glo, 24 h | Potency, µM (doses to about 57.5 µM), inactives show at the top dose activity change, negative = cytotoxicity, most hits filed as cytotoxic | hit rate 0.48% among 43,000 | AID 1508642; further: nearly all actives have a fitted effect of over 65% in size
#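 Rat S16 Schwann reporter line, 24 h treatment with library compounds delivered at 23 nL per well. Cell viability by CellTiter-Glo luminescence.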
# An asterisk follows results filed as active; i = inactive; u = inconclusive; x = not tested or not shown; [ ] = dose if it differs, or a comment. An excerpt weighted towards active compounds, which were near 3.1% of everything screened. Unless noted, the call rests on the fitted dose curve; in most records, active means well fitted curve in the direction sought with a large enough effect; inconclusive means small, poorly fitted or top-dose-only effect, or another doubt; inactive means no such curve, though single readings can be large; an effect the other way counts as inactive or inconclusive. Unless noted, on the % scale 0 is the no-effect control and ±100 the full control effect; potency means the concentration at half of the fitted maximal effect.
SMILES,p53null 39C tox,pS6 MEF inh,SKOV3 invasion,p53null 32C kill,PMP22 txn prim,S16 viability
C1Cc2[nH]nc(-c3nn[nH]n3)c2C1,x,x,-7%,x,x,x
COc1ccc(Nc2nc(N)c3cc(OC)c(OC)cc3n2)cc1,u,18µM*,u,u,u,u
CCn1c(CN2CCCCC2)nc2cc(NC(=O)c3ccccc3[N+](=O)[O-])ccc21,-18%,-10%,-10%,14%,u,-7%
COc1ccc(-c2cc3nccn3c(Nc3ncccc3C(N)=O)n2)cc1OC,x,x,42%,x,x,x
COc1cccc(C2=CC(c3ccccc3F)n3c(nc4ccccc43)N2)c1 (stereo unspecified),u,0%,2%,11µM*,u,u
CCN(CC)c1ccc(-c2nc(-c3ccccn3)no2)cc1[N+](=O)[O-],-1%,0%,0%,-7%,u,1%
O=C(C=CC#Cc1cccc(NS(=O)(=O)c2ccccc2)c1)NO,x,x,-10%,x,x,x
C=C1C(=O)[C@@]23C(CC[C@@H]1[C@H]2O)[C@@]12CO[C@]3(O)[C@@H](O)[C@@H]1C(C)(C)CC[C@@H]2O (stereo partly specified),x,x,19µM*,x,x,x
O=C(NCCc1ccccc1)c1c[nH]c2ccc(S(=O)(=O)Nc3ccc(F)cc3F)cc2c1=O,2%,6%,-5%,15%,-34%,2%
CCCN1C(C(=O)c2ccccc2)=C(OC(=O)COc2ccc(C)cc2)c2ccccc2S1(=O)=O,32µM*,3%,i,-18%,u,-27%
Cc1ccc(-c2cn3ccc(C)cc3n2)cc1,0.79µM*,-4%,i,0.63µM*,u,10%
Cc1nnc(NC(=O)c2nc(S(=O)(=O)Cc3ccccc3)ncc2Cl)s1,u,u,u,u,13µM*,5µM*
CS(=O)(=O)c1ccc(-c2cnc(N)c(C(=O)Nc3ccccc3)n2)cc1,x,x,13%,x,x,x
C[C@H](NC(=O)[C@@H](O)c1cc(F)cc(F)c1)C(=O)N[C@@H]1C(=O)N(C)c2ccccc2-c2ccccc21,x,x,0%,x,x,x
OC[C@H]1O[C@@H](OCCc2ccc(O)cc2)[C@H](O)[C@@H](O)[C@H]1O,x,x,-7%,x,x,x
CN(C)c1cc(NC(=O)CNC(C)(C)C)c(O)c2c1C[C@@H]1C[C@H]3[C@H](N(C)C)C(=O)C(C(N)=O)=C(O)[C@@]3(O)C(=O)C1=C2O,x,x,0%,x,x,x
O=C(/C(C=Nc1ccc(F)cc1)=C(/O)c1ccco1)C(F)(F)F,u,x,x,7.9µM*,x,x
O=S(=O)(c1ccc(Cl)cc1)c1nnn2c1nc(NCc1ccccc1)c1sccc12,u,-11%,-3%,-8%,u,22%
Cc1ccccc1Nc1c(-c2ccc(N3CCOCC3)cc2)nc2ccc(Cl)cn12,13µM*,0%,2%,u,0%,-16%
COC(=O)c1c(-c2ccc(Cl)cc2)noc1N1CCN(c2cccc(C)c2C)CC1,22%,-18%,u,-9%,u,u
O=C1NC(=O)C(=Cc2ccc3nccnc3c2)S1,x,x,-13%[23.2 µM],x,x,x
Cc1ccc(OCc2ccc(-c3nc(C#N)c(N4CCC(C)CC4)o3)o2)cc1,-14%,2%,5%,-10%,u,2%
CCc1c(C)sc2c1CCN(Cc1cccc(OC)c1)C2c1ccccc1 (stereo unspecified),u,1%,8%,33%,9.5µM*,u
CCCc1nn2c(C)c(-c3ccccc3)nc2s1,10µM*,-3%,3%,7.9µM*,u,4%
CC(C)c1ccc(N2C(=O)CSC23C(=O)N(Cc2ccccc2)c2ccccc23)cc1 (stereo unspecified),39%,2%,i,38%,u,3%
SMILES,p53null 39C tox,pS6 MEF inh,SKOV3 invasion,p53null 32C kill,PMP22 txn prim,S16 viability
Fc1ccc(-c2nnc(-c3ccc(Cl)cc3Cl)o2)cc1,11µM*,x,x,6.3µM*,x,x
COc1ccccc1Cn1cc(C(=O)c2ccc(Cl)cc2)c(=O)c2cc3c(cc21)OCCO3,-20%,-7%,0%,-6%,u,1%
COc1ccc(NS(=O)(=O)c2ccc(N3CCCCS3(=O)=O)cc2)cc1Cl,6%,-10%,11%,4%,7.3µM*,u
CCOCc1cc(CN2CCN(c3cccc(C(F)(F)F)c3)CC2)c(O)c2ncccc12,u,u,-13%,u,4.5µM*,u
CCOCCCNC(=O)c1ccc(Cn2c(=O)c3cccn3c3cccnc32)cc1,-13%,-15%,-9%,19%,11µM*,21%
CCC(CO)Nc1ncnc2c1cnn2-c1ccc(C)cc1 (stereo unspecified),20%,10%,0%,16µM*,u,-12%
COc1ccccc1-c1cc(C(F)(F)F)nc(S(=O)(=O)CCCC(=O)Nc2cc(OC)c(OC)c(OC)c2)n1,u,0%,0%,u,0%,8%
COc1ccc(CNC(=O)c2nc(S(=O)(=O)Cc3ccccc3)ncc2Cl)cc1,13µM*,21µM*,3.5µM*,-4%,5.3µM*,5.6µM*
CC(CNC(=O)CCn1c(=O)c2cccn2c2ccc(F)cc21)c1ccccc1 (stereo unspecified),66%,-5%,5%,12%,u,-1%
CCN(CC)S(=O)(=O)c1ccc(NC(=O)CCc2c(C)nc3cc(-c4ccc(Cl)cc4)nn3c2C)cc1,-10%,12µM*,-8%,-4%,7.8µM*,u
COc1ccc(-c2cc(C(F)(F)F)nc(S(=O)(=O)CCCC(=O)Nc3ccccc3C(F)(F)F)n2)cc1OC,u,18µM*,u,-15%,u,u
NC(=O)c1ccc(I)c([N+](=O)[O-])c1,x,x,-7%,x,x,x
COc1cccc(-c2nnc(Nc3nc4c(F)cccc4s3)o2)c1,2.5µM*,x,x,u,x,x
CCN(c1ccc(C)cc1)S(=O)(=O)c1nnc(NC(=O)c2cccs2)s1,u,-1%,i,8%,-30%,-3%

# Screening data as filed in PubChem BioAssay.
